Data from PubChem BioAssay (EPA / NIEHS).
The source made the active and inactive calls. Rule for the calls: active = hit-call score of the fitted dose curve at least 0.9, where 1 is the maximum; inactive = score below 0.9.

Biological target: Signal transducer and activator of transcription 3 (Homo sapiens) (UniProt P40763)
Assay: ATG_STAT3_CIS: Attagene CIS-FACTORIAL HepG2 Assay for human Signal Transducer and Activator of Transcription 3 (STAT3) (AID 2282963)
Settings: HepG2, Attagene cis-factorial STAT3 reporter transcription; actives raise or lower the signal
How it was run: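 HepG2 cells transiently transfected with cis-element-driven multiple reporter transcription units; after 24 h chemical exposure, reporter mRNA measured by RT-PCR, 6-FAM primer-extension labelling, HpaI digestion and capillary electrophoresis. Bidirectional fitting versus DMSO baseline.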

Signal transducer and activator of transcription 3 (Homo sapiens), sequence (P40763 whole entry, looked up): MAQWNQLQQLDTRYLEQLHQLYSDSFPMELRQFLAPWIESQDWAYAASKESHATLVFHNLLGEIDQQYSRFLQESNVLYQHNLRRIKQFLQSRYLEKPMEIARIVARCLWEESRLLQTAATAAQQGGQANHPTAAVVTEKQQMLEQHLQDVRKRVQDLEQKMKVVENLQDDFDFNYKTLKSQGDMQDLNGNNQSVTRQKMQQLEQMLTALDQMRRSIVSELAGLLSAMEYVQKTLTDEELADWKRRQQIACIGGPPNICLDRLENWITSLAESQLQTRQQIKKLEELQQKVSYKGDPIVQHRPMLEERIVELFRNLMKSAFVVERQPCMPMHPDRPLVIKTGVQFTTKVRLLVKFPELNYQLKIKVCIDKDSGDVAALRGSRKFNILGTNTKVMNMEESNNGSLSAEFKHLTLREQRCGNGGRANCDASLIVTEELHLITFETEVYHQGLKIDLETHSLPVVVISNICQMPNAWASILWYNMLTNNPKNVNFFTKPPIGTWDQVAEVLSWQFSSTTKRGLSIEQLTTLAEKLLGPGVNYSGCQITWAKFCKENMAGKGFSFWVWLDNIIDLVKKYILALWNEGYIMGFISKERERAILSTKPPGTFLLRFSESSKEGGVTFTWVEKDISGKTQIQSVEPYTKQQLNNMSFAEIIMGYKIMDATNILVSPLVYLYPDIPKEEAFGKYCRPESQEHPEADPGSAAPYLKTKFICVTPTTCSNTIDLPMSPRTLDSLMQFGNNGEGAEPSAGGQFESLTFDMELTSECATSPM

SMILES | outcome | AC50
O=C(O)c1cc(C(=O)O)cc([N+](=O)[O-])c1 | inactive | 
O=C(Nc1ccc([N+](=O)[O-])cc1)Nc1ccc([N+](=O)[O-])cc1 (tested in a mixture with another compound) | inactive | 
O=C1c2ccccc2C(=O)c2c(O)ccc(O)c21 | inactive | 
OCC#CCO | inactive | 
Cc1ncc([N+](=O)[O-])n1CCO | inactive | 
CCC1(c2ccccc2)C(=O)NCNC1=O | inactive | 
OC[C@H]1O[C@@H](Oc2ccc(O)cc2)[C@H](O)[C@@H](O)[C@@H]1O | inactive | 
COS(=O)(=O)O | inactive | 
Cc1occc(=O)c1OC(=O)C(C)C | inactive | 
CC1=NN(c2ccc(S(=O)(=O)O)cc2)C(=O)C1 | inactive | 
CC(C)NCC(O)COc1ccc(CC(N)=O)cc1 (stereo not given) | inactive | 
CC(C)OCCO | inactive | 
CN(C)C(=O)Nc1ccc(Oc2ccc(Cl)cc2)cc1 | inactive | 
COc1cc(C(C)C)ccc1C | inactive | 
O=C(O)c1cccnc1C(=O)O | inactive | 
CCCC(=O)c1ccccc1 | inactive | 
CCCCCCCCC=CCCCCCCCC1=NCCN1CCO |  | 25.9 µM (active)
C=C(C)[C@@H]1CC=C(C)C(=O)C1 | inactive | 
CC1(C)O[C@@H]2[C@@H](CO[C@@]3(COS(N)(=O)=O)OC(C)(C)O[C@@H]23)O1 | inactive | 
COc1cc(CCC(C)=O)ccc1O | inactive | 

SMILES | outcome | AC50
CC=Cc1ccc(OC)c(OC)c1 | inactive | 
CC[N+](C)(CC)CC | inactive | 
C[Si](C)(C)O[Si](C)(C)C | inactive | 
C=Cc1ccncc1 | inactive | 
CSc1c(Cl)c(Cl)c(Cl)c(Cl)c1Cl | inactive | 
Clc1cc(Cl)c(-c2c(Cl)c(Cl)cc(Cl)c2Cl)cc1Cl | inactive | 
CCOC(=O)CN | inactive | 
C=CCCCCCCCCCC | inactive | 
COC(=O)C=C(C)CCC=C(C)C | inactive | 
CCCCCCCCN1CCCC1=O |  | 168 µM (active)
CS(=O)(=O)c1ccc(Cl)cc1 | inactive | 
CC(C)CCOC(=O)c1ccccc1 | inactive | 
O=C(c1ccccc1)C(O)c1ccccc1 (stereo not given) | inactive | 
CCCCCCCCCCCCCC(=O)OCC(O)CO (stereo not given) | inactive | 
CCCCCCCCCCCCS(=O)(=O)Cl | inactive | 
CCCCCCC(C)(C)S | inactive | 
CCOc1ccc(NC(=O)CC(C)=O)cc1 | inactive | 
O=CCc1ccccc1 | inactive | 
O=P(O)(O)O | inactive | 

System: not listed separately
Assay: ATG_TA_CIS: Attagene CIS-FACTORIAL HepG2 Assay for human TA Basal Promoter (AID 2282964)
Settings: HepG2 Attagene CIS-factorial TA basal promoter reporter; actives raise or lower the signal
How it was run: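 HepG2 cells transiently transfected with multiplexed cis-promoter reporter units, dosed 24 h. Reporter mRNA measured by RT-PCR, 6-FAM labelling, HpaI digestion and capillary electrophoresis; bidirectional fit versus DMSO baseline, serving as background control.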

SMILES | outcome
O=C(Nc1ccc([N+](=O)[O-])cc1)Nc1ccc([N+](=O)[O-])cc1 (tested in a mixture with another compound) | inactive
Cc1ncc([N+](=O)[O-])n1CCO | inactive
CCC1(c2ccccc2)C(=O)NCNC1=O | inactive
Cc1occc(=O)c1OC(=O)C(C)C | inactive
CC1=NN(c2ccc(S(=O)(=O)O)cc2)C(=O)C1 | inactive
CC(C)NCC(O)COc1ccc(CC(N)=O)cc1 (stereo not given) | inactive
CC(C)OCCO | inactive
CN(C)C(=O)Nc1ccc(Oc2ccc(Cl)cc2)cc1 | inactive
COc1cc(C(C)C)ccc1C | inactive
O=C(O)c1cccnc1C(=O)O | inactive
CCCC(=O)c1ccccc1 | inactive
CCCCCCCCC=CCCCCCCCC1=NCCN1CCO | inactive
CC1(C)O[C@@H]2[C@@H](CO[C@@]3(COS(N)(=O)=O)OC(C)(C)O[C@@H]23)O1 | inactive
COc1cc(CCC(C)=O)ccc1O | inactive
CC=Cc1ccc(OC)c(OC)c1 | inactive
CC[N+](C)(CC)CC | inactive
C[Si](C)(C)O[Si](C)(C)C | inactive
C=Cc1ccncc1 | inactive
CSc1c(Cl)c(Cl)c(Cl)c(Cl)c1Cl | inactive
CCOC(=O)CN | inactive
C=CCCCCCCCCCC | inactive
COC(=O)C=C(C)CCC=C(C)C | inactive
CCCCCCCCN1CCCC1=O | inactive
CC(C)CCOC(=O)c1ccccc1 | inactive
CCCCCCCCCCCCCC(=O)OCC(O)CO (stereo not given) | inactive
CCCCCCC(C)(C)S | inactive
CCOc1ccc(NC(=O)CC(C)=O)cc1 | inactive
O=CCc1ccccc1 | inactive
O=P(O)(O)O | inactive

System: not listed separately
Assay: ATG_TCF_b_cat_CIS: Attagene CIS-FACTORIAL HepG2 Assay for human T-Cell-Factor with beta-catenin (TCF/b-cat) (AID 2282965)
Settings: HepG2 TCF/beta-catenin cis-reporter transcription, actives raise or lower the signal
How it was run: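 HepG2 cells transiently transfected with multiple cis-promoter-regulated reporter transcription units, so endogenous transcription factor activity is measured. Reporter mRNA read 24 hours after dosing by RT-PCR, fluorescent labelling and capillary electrophoresis; bidirectional fitting against DMSO.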

SMILES | outcome | AC50
O=C(Nc1ccc([N+](=O)[O-])cc1)Nc1ccc([N+](=O)[O-])cc1 (tested in a mixture with another compound) | inactive | 
O=C1c2ccccc2C(=O)c2c(O)ccc(O)c21 | inactive | 
OCC#CCO | inactive | 
Cc1ncc([N+](=O)[O-])n1CCO | inactive | 
CCC1(c2ccccc2)C(=O)NCNC1=O | inactive | 
OC[C@H]1O[C@@H](Oc2ccc(O)cc2)[C@H](O)[C@@H](O)[C@@H]1O | inactive | 
COS(=O)(=O)O | inactive | 
CC1=NN(c2ccc(S(=O)(=O)O)cc2)C(=O)C1 | inactive | 
CC(C)NCC(O)COc1ccc(CC(N)=O)cc1 (stereo not given) | inactive | 
CC(C)OCCO | inactive | 
CN(C)C(=O)Nc1ccc(Oc2ccc(Cl)cc2)cc1 | inactive | 
COc1cc(C(C)C)ccc1C | inactive | 
CCCC(=O)c1ccccc1 | inactive | 
CCCCCCCCC=CCCCCCCCC1=NCCN1CCO | inactive | 
C=C(C)[C@@H]1CC=C(C)C(=O)C1 | inactive | 
COc1cc(CCC(C)=O)ccc1O | inactive | 

SMILES | outcome | AC50
CC=Cc1ccc(OC)c(OC)c1 | inactive | 
CC[N+](C)(CC)CC | inactive | 
C[Si](C)(C)O[Si](C)(C)C | inactive | 
C=Cc1ccncc1 |  | 57 µM (active)
CSc1c(Cl)c(Cl)c(Cl)c(Cl)c1Cl |  | 50.3 µM (active)
Clc1cc(Cl)c(-c2c(Cl)c(Cl)cc(Cl)c2Cl)cc1Cl | inactive | 
CCOC(=O)CN | inactive | 
C=CCCCCCCCCCC | inactive | 
COC(=O)C=C(C)CCC=C(C)C | inactive | 
CCCCCCCCN1CCCC1=O | inactive | 
CC(C)CCOC(=O)c1ccccc1 | inactive | 
O=C(c1ccccc1)C(O)c1ccccc1 (stereo not given) | inactive | 
CCCCCCCCCCCCS(=O)(=O)Cl | inactive | 
CCOc1ccc(NC(=O)CC(C)=O)cc1 | inactive | 
O=CCc1ccccc1 | inactive | 
O=P(O)(O)O | inactive | 
